Records with an inconclusive call do not appear. Active and inactive are the calls of the source. The calls were made as follows: active = hit-call score of the fitted dose curve at least 0.9, where 1 is the maximum; inconclusive = response in the unintended direction; inactive = score below 0.9.
Biological target: human Serotonin, 5-Hydroxytryptamine Receptor 3 (5HT3), HTR3A (gene 3359) (UniProt P46098)
Assay: NVS_LGIC_h5HT3: NovaScreen (NVS) Ligand-Gated Ion Channel Assay for human Serotonin, 5-Hydroxytryptamine Receptor 3 (5HT3) (AID 2283325)
Method: NVS_LGIC_h5HT3 is a biochemical, single-readout assay that uses extracted gene-proteins from HEK293 in a cell-free assay. Measurements were taken 1 hour after chemical dosing in a 96-well plate.NVS_LGIC_h5HT3 is one of one assay component(s) measured or calculated from the NVS_LGIC_h5HT3 assay. It is designed to make measurements of radioligand binding, a form of binding reporter, as detected with scintillation counting signals by Filter-based radiodetection technology.Data from the assay component NVS_LGIC_h5HT3 was analyzed into 1 assay endpoint. This assay endpoint, NVS_LGIC_h5HT3, was analyzed in the positive analysis fitting direction relative to DMSO as the negative control and baseline of activity. Using a type of binding reporter, loss-of-signal activity can be used to understand changes in the binding as they relate to the gene HTR3A. Furthermore, this assay endpoint can be referred to as a primary readout, because the performed assay has only produced 1 assay endpoint. To generalize the intended target to other relatable targets, this assay endpoint is annotated to the ion channel intended target family, where the subfamily is ligand-gated ion channel.
Binding assays used specific radioligands (tritiated, iodinated) with non-radioactive competitive displacement ligands in agonist or antagonist protocols (as indicated) and various reference compounds and inhibitors to titrate specific binding to receptors and transporters. Most enzyme assays (CYPs, kinases, phosphatases, proteases, HDACs) used recombinant protein and specific substrates (fluorescence mostly, some colorimetric and radioactive) and inhibitors, followed by a biochemical separation of substrate and product. All assays for the biochemical HTS were initially run in duplicate at a single concentration (10 uM for CYP450 assays and 25 uM for all others). Assay-chemical combinations meeting a pre-defined threshold (e.g., 30% inhibition and other criteria defined below) were then run in singleton concentration-response format with maximum concentration of 20 uM for CYPs and 50 uM for all others. Each assay was run with positive and negative controls, and concurrent controls on every plate. The follow-up (secondary) screen tested active chemical-pairs in concentration series, as well as a few additional assays not tested in the primary screen, some selected negative inactives, and several cases re-run in the concentration series for confirmatory purposes.

human Serotonin, 5-Hydroxytryptamine Receptor 3 (5HT3), HTR3A (gene 3359), sequence (P46098 whole entry, looked up): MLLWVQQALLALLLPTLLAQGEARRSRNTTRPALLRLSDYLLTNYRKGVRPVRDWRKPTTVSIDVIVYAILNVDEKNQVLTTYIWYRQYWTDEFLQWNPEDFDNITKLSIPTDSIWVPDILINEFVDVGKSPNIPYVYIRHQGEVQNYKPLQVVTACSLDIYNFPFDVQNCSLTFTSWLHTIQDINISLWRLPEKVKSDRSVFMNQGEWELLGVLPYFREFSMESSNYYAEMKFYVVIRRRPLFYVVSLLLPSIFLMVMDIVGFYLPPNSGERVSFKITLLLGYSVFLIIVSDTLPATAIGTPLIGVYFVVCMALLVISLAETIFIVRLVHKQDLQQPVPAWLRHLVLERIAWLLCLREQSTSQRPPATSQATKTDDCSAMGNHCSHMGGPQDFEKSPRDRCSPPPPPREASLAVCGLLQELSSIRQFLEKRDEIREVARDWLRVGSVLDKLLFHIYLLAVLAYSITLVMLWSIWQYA

| SMILES | AC50 | outcome |
| --- | --- | --- |
| COc1cc(S(=O)(=O)O)c(C)cc1N=Nc1c(O)ccc2cc(S(=O)(=O)O)ccc12 | 32.8 µM (active) |  |
| Cc1ccc(Cl)cc1 | 7.56 µM (active) |  |
| O=C(OCCCCCOC(=O)c1ccccc1)c1ccccc1 | 0.0428 µM (active) |  |
| NCC1(Cc2noc(=O)[nH]2)CCCCC1 |  | inactive |
| COc1cc(C=O)ccc1O | 15 µM (active) |  |
| CCCCCCCCCCCC(=O)OC |  | inactive |
| CCCCCCCCCCCCCCCC |  | inactive |
| CNCc1cc(F)ccc1Oc1ccc(Cl)c(Cl)c1 |  | inactive |
| Oc1ccc2c(c1)OC[C@@H](N1CCC(O)(c3ccc(F)cc3)CC1)[C@H]2O |  | inactive |
| CCOc1ccc2c(c1)C(C)=CC(C)(C)N2 |  | inactive |
